Source: PubChem BioAssay AID504339 (National Center for Advancing Translational Sciences (NCATS), 2011)
Screen size: about 390,000 compounds; about 17,000 (4.4%) were called active. About 8% were inconclusive and are not listed. The full list was thinned out, with actives kept by preference. Values without a mark were called inactive. The call rests on the fitted dose curve; in most records, active means well fitted inhibition curve with a large enough effect; inconclusive means small, poorly fitted or top-dose-only effect; inactive means no such curve, though single readings can be large or run the other way.

Molecular target: Lysine-specific demethylase 4A (Homo sapiens) (UniProt O75164)
Assay: qHTS Assay for Inhibitors of JMJD2A-Tudor Domain; further: nearly all actives have a fitted effect of over 50% in size
Details: AlphaScreen JMJD2A-Tudor / H3K4me3 peptide binding; series mostly up to 114 µM; activity change, negative = inhibition: at the top concentration
On the % scale 0 is the no-effect control and ±100 the full control effect; potency means the concentration at half of the fitted maximal effect.

Chain of Lysine-specific demethylase 4A (Homo sapiens) (O75164 whole entry, looked up, the tested form may be a part): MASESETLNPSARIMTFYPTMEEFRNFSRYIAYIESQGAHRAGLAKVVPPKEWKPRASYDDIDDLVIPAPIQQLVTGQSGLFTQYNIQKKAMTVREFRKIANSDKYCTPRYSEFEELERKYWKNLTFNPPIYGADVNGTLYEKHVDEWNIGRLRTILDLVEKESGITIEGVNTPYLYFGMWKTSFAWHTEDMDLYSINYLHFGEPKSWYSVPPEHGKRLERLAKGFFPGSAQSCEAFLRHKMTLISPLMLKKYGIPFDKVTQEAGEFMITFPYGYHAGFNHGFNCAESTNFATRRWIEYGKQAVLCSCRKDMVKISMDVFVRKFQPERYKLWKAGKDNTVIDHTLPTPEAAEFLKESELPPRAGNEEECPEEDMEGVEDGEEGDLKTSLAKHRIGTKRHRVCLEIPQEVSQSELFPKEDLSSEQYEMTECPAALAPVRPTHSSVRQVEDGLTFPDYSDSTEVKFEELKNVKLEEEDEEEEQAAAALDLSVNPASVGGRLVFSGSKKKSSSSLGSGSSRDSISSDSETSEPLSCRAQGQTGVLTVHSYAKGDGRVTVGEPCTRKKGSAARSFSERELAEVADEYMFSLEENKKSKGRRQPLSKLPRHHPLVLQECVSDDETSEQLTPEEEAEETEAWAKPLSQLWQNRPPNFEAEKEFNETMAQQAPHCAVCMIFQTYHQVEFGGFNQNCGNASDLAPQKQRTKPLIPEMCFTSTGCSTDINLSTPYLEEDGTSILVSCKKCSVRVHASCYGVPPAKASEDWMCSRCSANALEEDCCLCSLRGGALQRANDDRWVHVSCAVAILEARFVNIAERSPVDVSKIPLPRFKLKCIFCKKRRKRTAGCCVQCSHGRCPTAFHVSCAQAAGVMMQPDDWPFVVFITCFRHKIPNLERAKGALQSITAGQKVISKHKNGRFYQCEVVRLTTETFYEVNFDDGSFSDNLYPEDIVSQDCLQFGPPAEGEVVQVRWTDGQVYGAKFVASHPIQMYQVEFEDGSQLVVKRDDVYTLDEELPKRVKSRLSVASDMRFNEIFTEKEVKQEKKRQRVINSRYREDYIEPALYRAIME

| SMILES | activity change, negative = inhibition | Potency |
| --- | --- | --- |
| COC(=O)c1ccc(NCc2cc(O)ccc2O)cc1 |  | 5.62 µM (active) |
| N#Cc1nc(/C=C/c2ccc(F)cc2)oc1NCc1ccc(F)cc1 | -8.8% |  |
| CCC(=O)Nc1ccc(C)cc1-c1nc2ccccc2n(Cc2ccccc2)c1=O | -0.993% |  |
| CCC(C)Nc1oc(-c2ccc(COc3ccc(Cl)cc3)o2)nc1C#N (configuration not stated) | -23.2% |  |
| CC(C)(C)C(=O)OCc1nc(-c2ccc(O)c(O)c2)cs1 |  | 3.55 µM (active) |
| O=C(c1cc2c(s1)CCC2)N1CCN(c2ccccc2)CC1 |  | 20 µM (active) |
| CCOC(=O)C1CCCN(C(=O)Cn2ncc3c(=O)oc4ccc(C)cc4c32)C1 (configuration not stated) | -15.3% |  |
| COc1ccc(CNc2nc(-c3ccc(Cl)cc3)nn2C(=O)c2ccccc2)cc1 | 19.2% |  |
| COc1ccc(OCCCCN2CCC(C)CC2)cc1 |  | 20 µM (active) |
| C/C=C/c1ccc(OCCOc2ccc(C=O)cc2OC)c(OC)c1 | 10.4% |  |
| O=C(Nn1cc(C(=O)N2CCN(c3ccccc3F)CC2)c2ccccc2c1=O)c1cnccn1 |  | 25.1 µM (active) |
| CCOc1ccc(C(=O)N(Cc2ccc(N(C)C)cc2)C2CCS(=O)(=O)C2)cc1 (configuration not stated) | -25.5% |  |
| Oc1ccccc1/C=N/n1c(-c2cccs2)n[nH]c1=S |  | 22.4 µM (active) |
| O=S(=O)(c1ccccc1)c1nc(-c2ccccc2F)oc1NCc1cccnc1 | -32.6% |  |
| Cc1ccc(S(=O)(=O)n2nc(-c3ccc(Cl)cc3)nc2NCc2ccccc2)cc1 | 3.09% |  |
| COc1ccc(-n2c(SCC(=O)Nc3ccc(Cl)c(C)c3)nc3n[nH]c(C)c3c2=N)cc1 | -14% |  |
| COc1ccccc1-n1c(=S)[nH]c2c(sc(=S)n2-c2ccc(C)cc2C)c1=O |  | 50.1 µM (active) |
| Cc1cc(C)c2oc(C(=O)Nc3ccc(S(=O)(=O)N4CCCCCC4)cc3)cc(=O)c2c1 | -16.3% |  |
| COc1ccc(Cl)cc1NC(=O)CSc1nc2ccccc2c2nc(-c3ccccc3)nn12 | -16.3% |  |
| Cn1c2ccccc2c(=O)c2c(=O)n(Cc3ccco3)c(COc3ccccc3)nc21 |  | 44.7 µM (active) |
| CCOC(=O)c1ccc(N2C(=O)c3n[nH]c(C)c3C2c2ccc(O)c(OC)c2)cc1 (configuration not stated) | -19.7% |  |
| CCOC(=O)CSc1ncc(-c2cccc(Cl)c2)cn1 | 77.5% |  |
| Cc1cc(N2C(=O)C(O)=C(C(=O)c3ccc(C)o3)C2c2ccc(OCc3ccccc3)cc2)no1 (configuration not stated) |  | 44.7 µM (active) |
| C#CCOCCOCCOCCNc1nc(N2CCN(C(=O)C([C@@H](C)O)n3cc([C@@H](N)CCCCN)nn3)CC2)nc(N2CCN(C(=O)[C@H](CCCCN)n3cc(CN)nn3)CC2)n1 (some centres not stated) |  | 79.4 µM (active) |
| CN1/C(=C\C=C2\N=C(c3ccc(F)cc3)OC2=O)C(C)(C)c2ccccc21 |  | 56.2 µM (active) |
| COc1ccc(OCCn2ccnc2C)cc1 |  | 1 µM (active) |

| SMILES | activity change, negative = inhibition | Potency |
| --- | --- | --- |
| O=c1/c(=C/c2ccc(CNS(=O)(=O)c3ccccc3)o2)sc2n1CCN=2 | -24.9% |  |
| CC(=O)N1c2ccc(S(=O)(=O)NCCC(=O)N(C)C3CCCCC3)cc2CC1C (configuration not stated) |  | 14.1 µM (active) |
| CCCn1c(=N)n(CC(O)COc2ccccc2OC)c2ccccc21 (configuration not stated) | -15.5% |  |
| Cc1cc(C)c(NC(=O)CCc2c(C)nc3c(c(C)nn3C(C)(C)C)c2C)c(C)c1 | -9.76% |  |
| Cc1nc2ccc(S(=O)(=O)NC(C(=O)NCc3ccccc3Cl)C(C)C)cc2s1 (configuration not stated) | -16.2% |  |
| Cc1nc(NC(=O)CN(C)S(=O)(=O)c2ccc(Cl)cc2)sc1C | -30.8% |  |
| Cc1ccc(-n2cnc3cc(C(=O)NCCC4=CCCCC4)ccc32)cc1Cl | -26.9% |  |
| CC/S(CC1CC1(Cl)Cl)=N\S(=O)(=O)c1ccc(C)cc1 (configuration not stated) | -13.1% |  |
| CCSc1nnc2c(n1)OC(c1ccc(OCC(=O)O)cc1)Nc1ccccc1-2 (configuration not stated) | -30.4% |  |
| Cc1ccc(S(=O)(=O)NC2CCCCCC2)cc1 | 0% |  |
| O=c1cc(CSc2ncn[nH]2)[nH]c2ccc(F)cc12 | 0.649% |  |
| COc1cccc(CNC(=O)Cn2c(=O)c3cccn3c3ccc(F)cc32)c1OC | -5.59% |  |
| COc1ccc(N(CC(=O)NCC2CCCO2)C(=O)CCC(=O)Nc2nccs2)c(OC)c1 (configuration not stated) | -22.1% |  |
| O/N=C1\CC2(Cc3nonc31)OCCO2 | -3.95% |  |
| COC(=O)c1ccc(NC(=O)CSc2n[nH]c(-c3ccccc3)n2)cc1 | -0.974% |  |
| O=C(NCc1ccccc1)c1cc(-c2cccc(Cl)c2)on1 | -1.71% |  |
| Cc1ccc(S(=O)(=O)N2CCCC(C(=O)N3CCN(C)CC3)C2)cc1 (configuration not stated) |  | 2.82 µM (active) |
| CC(C)c1ccc(OCC(O)Cn2cnc3ccccc32)cc1 (configuration not stated) | -33.6% |  |
| COc1ccc(-c2nc3ccccc3s2)cc1NC(=O)COc1ccccc1C | -1.12% |  |
| CN(c1ccc2nc3ccccc3c(=O)n2n1)C1CCCCC1 | 4.35% |  |
| CCOC(=O)C1CCN(CCC(=O)Nc2cccc(C)c2)CC1 | 4.35% |  |
| CCCn1c2ccccc2c2cnn(CC(=O)NCC3CCN(Cc4ccc(C)cc4)CC3)c(=O)c21 | -28.4% |  |
| O=C(COc1ccccc1)OCc1cc(=O)n2nc(-c3cccs3)sc2n1 | -35% |  |
| Cc1ccnc2nc(C(=O)Nc3nnc(-c4ccccc4)o3)nn12 | -18% [at 57.1 µM] |  |
| O=C(c1ccc2c(=O)n(Cc3ccco3)c(=S)[nH]c2c1)N1CCCC1 | -18.4% |  |
| O=C(Nc1ccc(S(=O)(=O)N2CCCCC2)cc1)C1CC(=O)N(c2ccc(F)cc2)C1 (configuration not stated) | -18.6% |  |

| SMILES | activity change, negative = inhibition | Potency |
| --- | --- | --- |
| COc1ccc(-c2onc(C)c2C)cc1S(=O)(=O)NCC1CCN(Cc2cccc(F)c2)CC1 | -17.2% |  |
| O=C(COc1ccc(Cl)cc1Cl)N/N=C/c1ccccn1 | 6.74% |  |
| COc1ccccc1C(=O)Nc1c(C(=O)Nc2ccc(C)cc2)oc2ccccc12 | -11.9% |  |
| CCCn1ccc2c(OCC(=O)NCc3ccc(F)cc3)cccc2c1=O | 4.22% |  |
| COc1ccc(CCNC(=O)C(=O)NCC(c2ccco2)S(=O)(=O)c2cccs2)cc1OC (configuration not stated) | -2.6% |  |
| CCc1ccccc1N(C)C(=O)C1CCCN(c2ncnc3onc(-c4ccc(F)cc4)c23)C1 (configuration not stated) | -0.647% |  |
| COc1ccc(C2Nc3ccccc3C(=O)N2Cc2ccc(CNC(=O)CO)cc2)cc1COc1ccc(NC(C)=O)cc1 (configuration not stated) |  | 79.4 µM (active) |
| COc1ccc(N2C(=O)C(CC(=O)Nc3ccccc3)N(Cc3ccc(OC)c(OC)c3)C2=O)cc1 (configuration not stated) | -15.8% |  |
| CCOC(=O)C1(C)NC(c2ccco2)C2C(=O)N(c3ccccc3)C(=O)C21 (configuration not stated) | -18.4% |  |
| CCc1c(C)nc(N2CCN(Cc3ccccc3)CC2)[nH]c1=O | -6.58% |  |
| CN1C(=O)c2[nH]nc(-c3ccc(F)cc3)c2C1c1ccccn1 (configuration not stated) | 7.23% |  |
| O=c1[nH]c2ccccc2s1 | -15% |  |
| COc1cc2nc(SCc3ccc(F)cc3)n3nc(CCn4c(C)nc5ccccc54)nc3c2cc1OC | -21.7% |  |
| COc1ccc(-c2cc(C(=O)N(C)CC(=O)Nc3ccccc3Cl)c3ccccc3n2)cc1OC | 5.52% |  |
| COCCCNC(=S)NC(=O)c1ccc([N+](=O)[O-])cc1 | -20% |  |
| CCCN(C(=O)Cn1ncc2c([nH]c3ccc(C)cc32)c1=O)c1ccccc1C | -26.2% |  |
| O=C(CN1C(=O)COc2ccc(Cl)cc21)Nc1ccc(N2CCOCC2)cc1 | -14% |  |
| CCOc1ccc(CCNC(=O)c2csc3c2CCCCC3)cc1 | -11.6% |  |
| Cc1cc2c(cc1C)N(C(=O)CN1C(=O)c3ccccc3C1=O)C(C)(C)c1ssc(=S)c1-2 |  | 39.8 µM (active) |
| COc1ccc(CN2CCN(C(=O)CCC(=O)Nc3nnc(C(C)C)s3)CC2)cc1F | -11.5% |  |
| Cc1cc(C)c(NC(=O)Cn2c(SCC(=O)NCc3ccccc3)nc3ccccc32)c(C)c1 | -28.8% |  |
| C/C=C/c1ccc(OCC(=O)NNC(=O)CN(C)S(=O)(=O)c2ccc(C)cc2)c(OC)c1 | -24.8% |  |
| COc1ccc(CCNC2=C(Cl)C(=O)N(Cc3ccccc3)C2=O)cc1OC | 56.2% |  |
| O=C(CN1CCSCC1)N/N=C/c1ccc(F)cc1 |  | 3.16 µM (active) |
| Cc1ccc(N2CC(C(=O)Nc3ccc(N(C)C)cc3)CC2=O)cc1Cl (configuration not stated) | -14.2% |  |
| CSc1ncccc1C(=O)Nc1ccc(C)cn1 | -6.9% |  |

| SMILES | activity change, negative = inhibition | Potency |
| --- | --- | --- |
| O=C(CSc1ncc(-c2ccccc2)[nH]1)Nc1ccc(F)cc1F | -25.7% |  |
| Cc1c(Cl)cccc1NC(=O)C(=O)NCCc1csc2nc(-c3ccccc3F)nn12 | -13.7% |  |
| O=C(Cn1cncn1)N/N=C/c1c2ccccc2cc2ccccc12 | 5.2% |  |
| Cc1ccc2c(c1)C1CN(C)CCC1N2S(=O)(=O)c1ccc(Oc2ccc([N+](=O)[O-])cc2)cc1 (configuration not stated) |  | 22.4 µM (active) |
| O=C(NCCc1ccc(Cl)cc1)c1ccc2c(c1)N(Cc1ccc(F)cc1)C(=O)CS2 | -13.5% |  |
| CCCCCn1c(=O)[nH]c2cc(C(=O)Nc3cc(C)cc(C)c3)ccc2c1=O | -7.85% |  |
| O=C(CNC(=O)c1ccc2ccccc2c1)Nc1ncccc1O |  | 79.4 µM (active) |
| COc1ccc(NC(=O)NC2CC3CCCC(C2)N3Cc2ccccc2)cc1 (configuration not stated) | -20.1% |  |
| COc1cc(/C=N\Nc2nc(-c3cccs3)c(NC(C)=O)s2)ccc1O |  | 25.1 µM (active) |
| COC(=O)c1c(NC(=O)c2cc(=O)c3c(C)cc(C)cc3o2)sc2c1CCCC2 | -0.694% |  |
| O=C(CNc1ccc(F)cc1F)NC(=O)NCc1ccco1 | -32.2% |  |
| Cc1ccc(Nc2nc(Cl)c(C=O)s2)cc1 | 1.05% |  |
| Cc1cc(C)n2ncc(C(=O)N3CCCC3)c2n1 | -14.2% |  |
| Cc1cc2c(cc3c(SCc4nc(-c5ccccc5)oc4C)nnc(C)n32)o1 | -10.6% |  |
| Cc1ccc(Cl)cc1N1CCN(S(=O)(=O)c2cc3[nH]c(=O)c(=O)[nH]c3cc2C)CC1 | -28.7% |  |
| COc1cc(CNCc2cccs2)cc(Br)c1OC | -0.752% |  |
| CC(=O)N1CCCc2cc(S(=O)(=O)N3CCC(C(=O)NC4CCCCC4)CC3)ccc21 | -7.74% |  |
| O=C(NC1CCN(C(=S)Nc2ccc(Cl)cc2)CC1)C1CCCCC1 | -8.8% |  |
| CCOC(=O)c1c(S(=O)(=O)N2CCCC(C(=O)NCc3ccc(F)cc3)C2)c(C)n(CC)c1C (configuration not stated) | -34.3% |  |
| CCOC(=O)c1c(NC(=O)/C=C/c2ccc(OC)cc2)sc2c1CCC(C)C2 (configuration not stated) | 6.21% |  |
| COc1ccc(Cl)cc1C(=O)Nc1ccc(N(C)C(C)=O)cc1 | -14.2% |  |
| COC(=O)c1cc(S(=O)(=O)N2CCN(c3cc(Cl)ccc3C)CC2)c[nH]1 | -12.8% |  |
| CC(C)Oc1ccc(CCc2nnc(SCC(=O)O)n2-c2ccccc2)cc1 | -11.2% |  |
| COc1ccc(CCNC(=O)c2cc(=O)c3c(C)cc(C)cc3o2)cc1OC | -22.9% |  |
